# In the supplement of paper PMC12282887:
# ± gives the standard deviation of the averaged measurements.
# System: E. coli BW25113 marRABp lux reporter
# Assay: promoter activity interaction Z-score (Lux/OD deviation from empty-vector control); higher = stronger promoter induction by the compound
# Experimental: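 E. coli BW25113 (wild type or ΔmarA/ΔsoxS/Δrob) carrying pTU175 luxCDABE promoter reporters was grown in LB in 384-well plates at 37°C with each of 94 compounds at 4 two-fold concentrations, in biological duplicates. Luminescence and OD600 were read every 30 min for 12 h and integrated as AUC over 8 h (0-8 h WT, 1-9 h mutants). Lux AUC was divided by OD AUC; the interaction score is the residual of a Huber robust fit of each promoter against the empty-vector control, then Z-transformed per promoter.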
structure (smiles),measurement,setting,value
COc1cccc2c1C(=O)c1c(O)c3c(c(O)c1C2=O)C[C@@](O)(C(=O)CO)C[C@@H]3O[C@H]1C[C@H](N)[C@H](O)[C@H](C)O1 [Doxorubicin],promoter activity interaction Z-score,"0.29 µg/ml, genetic background: wild type",0.237 ± 0.34
same,promoter activity interaction Z-score,"0.29 µg/ml, genetic background: ΔmarA",-0.264 ± 0.2
same,promoter activity interaction Z-score,"0.29 µg/ml, genetic background: Δrob",-0.254 ± 0.1
same,promoter activity interaction Z-score,"0.29 µg/ml, genetic background: ΔsoxS",0.0277 ± 0.11
same,promoter activity interaction Z-score,"0.58 µg/ml, genetic background: wild type",-0.0763 ± 0.21
same,promoter activity interaction Z-score,"0.58 µg/ml, genetic background: ΔmarA",0.0102 ± 0.26
same,promoter activity interaction Z-score,"0.58 µg/ml, genetic background: Δrob",-0.188 ± 0.032
same,promoter activity interaction Z-score,"0.58 µg/ml, genetic background: ΔsoxS",0.0987 ± 0.23
same,promoter activity interaction Z-score,"1.2 µg/ml, genetic background: wild type",0.0323 ± 0.31
same,promoter activity interaction Z-score,"1.2 µg/ml, genetic background: ΔmarA",-0.148 ± 0.1
same,promoter activity interaction Z-score,"1.2 µg/ml, genetic background: Δrob",-0.236 ± 0.064
same,promoter activity interaction Z-score,"1.2 µg/ml, genetic background: ΔsoxS",0.0249 ± 0.092
same,promoter activity interaction Z-score,"2.3 µg/ml, genetic background: wild type",-0.0695 ± 0.11
same,promoter activity interaction Z-score,"2.3 µg/ml, genetic background: ΔmarA",-0.158 ± 0.16
same,promoter activity interaction Z-score,"2.3 µg/ml, genetic background: Δrob",-0.24 ± 0.021
same,promoter activity interaction Z-score,"2.3 µg/ml, genetic background: ΔsoxS",-0.0671 ± 0.12
Cc1onc(-c2ccccc2)c1C(=O)N[C@@H]1C(=O)N2[C@@H]1SC(C)(C)[C@@H]2C(=O)O [Oxacillin],promoter activity interaction Z-score,"0.53 µg/ml, genetic background: wild type",-0.0416 ± 0.14
same,promoter activity interaction Z-score,"0.53 µg/ml, genetic background: ΔmarA",-0.145 ± 0.48
same,promoter activity interaction Z-score,"0.53 µg/ml, genetic background: Δrob",-0.0895 ± 0.14
same,promoter activity interaction Z-score,"0.53 µg/ml, genetic background: ΔsoxS",0.143 ± 0.032
same,promoter activity interaction Z-score,"1.1 µg/ml, genetic background: wild type",0.221 ± 0.0058
same,promoter activity interaction Z-score,"1.1 µg/ml, genetic background: ΔmarA",0.189 ± 0.3
same,promoter activity interaction Z-score,"1.1 µg/ml, genetic background: Δrob",0.0302 ± 0.28
same,promoter activity interaction Z-score,"1.1 µg/ml, genetic background: ΔsoxS",0.214 ± 0.17
same,promoter activity interaction Z-score,"2.1 µg/ml, genetic background: wild type",-0.151 ± 0.12
same,promoter activity interaction Z-score,"2.1 µg/ml, genetic background: ΔmarA",-0.0728 ± 0.16
same,promoter activity interaction Z-score,"2.1 µg/ml, genetic background: Δrob",0.0223 ± 0.02
same,promoter activity interaction Z-score,"2.1 µg/ml, genetic background: ΔsoxS",0.133 ± 0.06
same,promoter activity interaction Z-score,"4.2 µg/ml, genetic background: wild type",0.0879 ± 0.03
same,promoter activity interaction Z-score,"4.2 µg/ml, genetic background: ΔmarA",0.194 ± 0.076
same,promoter activity interaction Z-score,"4.2 µg/ml, genetic background: Δrob",-0.03 ± 0.043
same,promoter activity interaction Z-score,"4.2 µg/ml, genetic background: ΔsoxS",0.211 ± 0.2
CC(=O)Oc1ccccc1C(=O)O [Acetylsalicylic acid],promoter activity interaction Z-score,"22.5 µg/ml, genetic background: wild type",0.161 ± 0.7
same,promoter activity interaction Z-score,"22.5 µg/ml, genetic background: ΔmarA",0.108 ± 0.13
same,promoter activity interaction Z-score,"22.5 µg/ml, genetic background: Δrob",0.479 ± 0.51
same,promoter activity interaction Z-score,"22.5 µg/ml, genetic background: ΔsoxS",0.261 ± 0.009
same,promoter activity interaction Z-score,"45 µg/ml, genetic background: wild type",0.512 ± 0.54
same,promoter activity interaction Z-score,"45 µg/ml, genetic background: ΔmarA",0.152 ± 0.14
same,promoter activity interaction Z-score,"45 µg/ml, genetic background: Δrob",0.623 ± 0.14
same,promoter activity interaction Z-score,"45 µg/ml, genetic background: ΔsoxS",0.318 ± 0.23
same,promoter activity interaction Z-score,"90.1 µg/ml, genetic background: wild type",0.0791 ± 0.33
same,promoter activity interaction Z-score,"90.1 µg/ml, genetic background: ΔmarA",-0.0396 ± 0.066
same,promoter activity interaction Z-score,"90.1 µg/ml, genetic background: Δrob",0.404 ± 0.071
same,promoter activity interaction Z-score,"90.1 µg/ml, genetic background: ΔsoxS",0.469 ± 0.2
same,promoter activity interaction Z-score,"180.2 µg/ml, genetic background: wild type",1.81 ± 0.28
same,promoter activity interaction Z-score,"180.2 µg/ml, genetic background: ΔmarA",1.65 ± 0.22
same,promoter activity interaction Z-score,"180.2 µg/ml, genetic background: Δrob",2.07 ± 0.099
same,promoter activity interaction Z-score,"180.2 µg/ml, genetic background: ΔsoxS",1.89 ± 0.43
